Compound activity deposited in PubChem BioAssay by National Center for Advancing Translational Sciences (NCATS).
An excerpt weighted towards active compounds, which were near 7.4% of everything screened.
ELG1 genotox – genotoxicity induction in ELG1-luciferase HEK293T cells | 330,000 compounds, 1.3% hits | AID 504466 | HEK293T ELG1-luciferase reporter, luminescence, 16 h | Potency, µM (highest dose often 46 µM), for inactives: at the top dose activity change, positive = activation, hits mostly activators; also: % of control where 0% means no effect; nearly all actives have a fitted effect of over 60% in size
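DMSO vehicle served as control against compound-treated ELG1-luciferase HEK293T cells; exposure lasted 16 hr at 37 °C and 5% CO2, followed by ONE-Glo luminescence detection after 30 min.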
NPC1 prom act – activators of NPC1 promoter; Huh7 NPC1 promoter luciferase reporter, 24 h; Potency, µM (doses to about 9.22 µM), for the others: top-dose activation, usual class: activators; 320,000 compounds, 2.4% hits; AID 485313; also: % of control where 0% means no effect; nearly all actives have a fitted effect of over 60% in size
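Luminescence from an NPC1 promoter-driven luciferase reporter in stably transfected Huh7 cells was measured after 24 h compound treatment at 37 °C, followed by 10 min ambient incubation with luciferase detection reagent.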
Rab9 prom act – Rab9 promoter activation; Huh7 Rab9 promoter-luciferase reporter, luminescence, 24 h; Potency, µM (highest dose often 9.22 µM), for inactives: top-dose activation, negative = inhibition, most hits filed as activators; 320,000 compounds, 2.8% hits; AID 485297; also: % of control where 0% means no effect; nearly all actives have a fitted effect of over 60% in size
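Huh7 cells stably carrying a Rab9 promoter-luciferase reporter, 1500 cells per well in OP-MEM I with 10% FBS, treated with compound 24 hours at 37C. Luciferase activity read by luminescence after 10 minutes with Amplite reagent.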
SMN2 splice enh – SMN2 splice variant enhancement | HEK293 SMN2-luciferase splicing reporter, luminescence, 30-36 h | Potency, µM (top dose mostly 46.1 µM), inactives show at the highest dose activity change, positive = activation, hits mostly activators | 210,000 compounds, 2.8% hits | AID 1458; also: % of control where 0% means no effect; nearly all actives have a fitted effect of over 55% in size
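qHTS luciferase splicing reporter: luminescence rises when SMN2 exon 7 is included in transfected HEK293 cells. Compound exposure lasted 30-36 h at 37C, with 4.5 mM final sodium butyrate as control, followed by a ONE-Glo read.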
FLuc counter – counter-screen for miR-21 project: firefly luciferase inhibitors or activators | P08659 | purified FLuc, Km substrates, luminescence inhibition | Potency, µM (doses to about 57.5 µM), for inactives: at the top dose activity change, negative = inhibition, actives largely listed as inhibitors | 360,000 compounds, 6.9% hits;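 also: plate controls were vehicle for no effect and reference inhibitor for full effect; nearly all actives have a fitted effect of over 55% in size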
Target sequence (P08659 whole entry, looked up): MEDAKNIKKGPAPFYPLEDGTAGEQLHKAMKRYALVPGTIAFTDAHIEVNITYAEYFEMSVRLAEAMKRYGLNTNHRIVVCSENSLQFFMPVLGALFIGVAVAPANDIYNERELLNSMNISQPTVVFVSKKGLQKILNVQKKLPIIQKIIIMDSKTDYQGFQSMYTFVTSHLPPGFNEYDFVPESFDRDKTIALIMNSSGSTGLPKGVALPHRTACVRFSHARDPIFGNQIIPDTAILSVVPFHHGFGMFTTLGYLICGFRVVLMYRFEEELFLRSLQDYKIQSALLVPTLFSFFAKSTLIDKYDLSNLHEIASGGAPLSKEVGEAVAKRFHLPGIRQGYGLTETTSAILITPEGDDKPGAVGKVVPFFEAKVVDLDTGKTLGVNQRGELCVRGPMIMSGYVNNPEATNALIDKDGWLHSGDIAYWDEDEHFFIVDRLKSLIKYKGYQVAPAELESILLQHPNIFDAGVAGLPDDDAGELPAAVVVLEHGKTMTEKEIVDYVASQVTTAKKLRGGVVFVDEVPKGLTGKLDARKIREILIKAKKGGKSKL
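Biochemical qHTS of compounds, final roughly 60 µM downward over six points, against 10 nM purified firefly luciferase using Km concentrations of substrates (10 uM D-luciferin, 10 uM ATP) in Tris acetate pH 7.5 buffer; luminescence output.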
Numbers without * were called inactive; ? = inconclusive; . = no result shown; [ ] = remark or other dose. Calls follow the shape of the dose curve; as a rule, active = well fitted curve in the direction sought with a large enough effect; inconclusive = small, poorly fitted or top-dose-only effect, or another doubt; inactive = no such curve, though single readings can be large; an effect the other way counts as inactive or inconclusive. Potency is read from the fitted curve at half-maximal effect.

SMILES	ELG1 genotox	NPC1 prom act	Rab9 prom act	SMN2 splice enh	FLuc counter
c1ccc2c(c1)-c1nc3ccccc3cc1[C@H]2N1CCOCC1	.	.	.	-14%[9.22 µM]	.
O=C(CSc1ncc(-c2ccc(F)cc2)[nH]1)Nc1cccc(O)c1	-6%	1%	3%	.	19µM*
O=c1oc2cc(O)ccc2c2ccccc12	16%	1%	-2%	-12%	-5%
Cc1ccc(NC(=O)c2ccc3ccccc3n2)cc1S(=O)(=O)N(C)C	?	?	2.8µM*	22µM*	4.3µM*
CC(C)c1ccc(NC(=O)c2cnc3sc(N4CCOCC4)nn3c2=O)cc1	.	.	.	.	1.9µM*
N/C(=N\OC(=O)Cc1ccc(Cl)cc1)c1ccccn1	16µM*	29%	28%	12%	9.5µM*
O=C(Nc1ccc(-c2nc3ccccc3s2)c(O)c1)c1ccc(Br)cc1	.	.	.	-4%	-2%
COc1cccc(-n2ccnc2SCC(=O)N2CCc3ccccc32)c1	-1%	-1%	-7%	-12%	-2%
O=C1c2ccccc2C(=O)N1CCN1CCc2ccccc21	?	?	?	25%	13µM*
CCOC(=O)c1sc(=NC(=O)c2ccc(Cl)s2)n(C)c1C	1.2µM*	?	?	7.9µM*	0.67µM*
CCOc1ccc(C(=O)Nc2ccccc2-c2ccccc2)cc1Cl	0%	-3%	2%	-15%	-2%
CCc1nonc1NC(=O)c1oc2ccc(Br)cc2c1C	10%	21%	24%	-1%	0%
O=C(Cc1ccccc1[N+](=O)[O-])NCc1ccccc1Cl	?	3.5µM*	2.8µM*	?	7.6µM*
N#C/C(=C/c1cccs1)c1ccccn1	?	2.8µM*	4.5µM*	.	12µM*
CC(Cc1cccnc1)NC(=O)c1cc(COc2ccc(F)cc2Cl)on1 (stereo not given)	-2%	-13%	9%	.	13µM*
N#Cc1cc2c(nc1SCC(=O)Nc1sc3c(c1C#N)CCC3)CCCCCC2	0%	1%	3%	-26%	-1%
O=C(NCCc1nc2ccccc2[nH]1)Nc1ccccc1	0%	4%	2%	-12%	0%
O=[N+]([O-])c1cccc(OCc2cn3cccnc3n2)c1	15%	6%	9%	-16%	1%
Cc1nnc(CN(C)C(=O)c2cc(COc3ccc(F)cc3Cl)on2)o1	?	2.5µM*	2.8µM*	.	12µM*
N#Cc1cc2c(nc1SCc1nc3ccccc3[nH]1)CCC2	?	0.32µM*	0.71µM*	8.9µM*	1.3µM*
O=C(NCc1ccco1)/C(=C\C=C\c1ccccc1)NC(=O)c1ccccc1Br	-15%	-1%	2%	-10%	27µM*
Cc1ccc(Nc2nc(CSc3nnc(-c4ccccc4C)n3C)cs2)cc1	3%	?	?	.	1.9µM*
Nc1nc(NCCOCCO)nc(NCc2ccccc2)c1[N+](=O)[O-]	0%	-2%	2%	.	-1%
CSc1nc(O)c(/C=C2\C=Nc3ccccc32)[nH]1	?	21%	?	?	11µM*
Cc1ccc(C(=O)Nc2ccc3c(c2)OCCO3)o1	3.3µM*	?	?	.	3µM*
SMILES	ELG1 genotox	NPC1 prom act	Rab9 prom act	SMN2 splice enh	FLuc counter
O=C(O)C1=C[C@@H](c2ccc3c(c2)OCO3)C[C@@H](OCc2ccc(CO)cc2)O1	4%	-7%	2%	.	-9%
COc1ccc(N2CCN(C(=O)C(CC(C)C)NS(=O)(=O)c3ccc4nc(C)sc4c3)CC2)cc1 (stereo not given)	.	.	.	-10%	-4%
CC(C)C(=O)Nc1cccc(-c2cn3ccccc3n2)c1	8%	12%	17%	-5%[1.84 µM]	11µM*
Cc1ccc(OC(=O)c2ccc([N+](=O)[O-])cc2Cl)cn1	1%	-4%	-6%[1.84 µM]	.	12µM*
CCc1ccc(NC(=O)NCc2cccnc2)cc1	?	18%	12%	.	-9%
COc1cccc(-c2nc(-c3ccccn3)no2)c1OC	9.2µM*	3.5µM*	2.5µM*	13µM*	13µM*
CCN(C(=O)CCN1C(=O)/C(=C/c2ccccc2)SC1=S)C1CCS(=O)(=O)C1 (stereo not given)	-8%	-18%	-22%	.	24µM*
Cc1cc(NC(=O)CSc2nnc(CNC(=O)c3c(F)cccc3F)o2)no1	0%	2%	1%	.	3%
O=C(COC(=O)C(Cc1c[nH]c2ccccc12)NC(=O)c1ccc(Br)cc1)c1ccc(Cl)cc1 (stereo not given)	.	.	.	.	-2%
Cc1cc(=O)oc(C)c1C(=O)OCC(=O)c1ccccc1	2%	10%	7%	-8%	?
COC(=O)c1cccc(CSc2nc3ccccc3[nH]2)c1	?	2.5µM*	?	3.2µM*	7.6µM*
COC(=O)CSc1nnc(-c2ccc(OC)cc2OC)o1	6%	3%	-1%	-1%	21µM*
CC12CCC(=O)N1C(C(=O)NNC(=O)c1ccccc1)CS2 (stereo not given)	0%	0%	-8%	.	0%
Cc1cccc(C(=O)Nc2nc3nc(-c4ccccc4)cc(=O)n3[nH]2)c1	.	.	.	2%	?
O=C(Nc1ccc(Cl)c(Cl)c1)N1CCC(c2ccccc2)C1 (stereo not given)	.	.	.	.	1.7µM*
Cc1cc(C)cc(N(CC(=O)NC2CCC(C)CC2)S(=O)(=O)c2c(C)[nH]c(=O)[nH]c2=O)c1 (stereo not given)	0%	1%	-10%	.	0%
Cc1ccc2oc(-c3ccc(NC(=O)c4cccnc4)cc3)nc2c1	?	2.5µM*	2.2µM*	2µM*	6µM*
CCOc1ccccc1NC(=O)c1ccc2c(Cl)c3c(nc2c1)CCC3	.	.	.	22%	0.85µM*
O=C(Nc1nc2ccc(Cl)cc2s1)c1cc(=O)c2ccccc2o1	.	.	.	14%	?
O=C(COc1ccc(Cl)cc1Cl)OCC(=O)N1CCCc2ccccc21	4%	-3%	-1%	13%	-1%
Cc1ccc(NNS(=O)(=O)c2ccc(C)cc2)cc1	2%	1%	-1%	-13%	21µM*
Cc1ccc(NC(=O)CS(=O)c2ccccc2N)c(C)c1 (stereo not given)	?	-3%	5%	.	?
C/C=C\C=C/C(=O)Nc1cccc(C2=NOC3(C2)C[C@H](C(N)=O)N(C(=O)CC)C3)c1 (stereo not given in full)	0%	1%	3%	.	19µM*
O=C(c1cccs1)N1CCC(c2ccccc2)C1 (stereo not given)	18µM*	3.2µM*	2.8µM*	16µM*	21µM*
